# Changes are numbered by the printed parent chain.
# How the values were obtained:
# Test in all cases: yeast three-hybrid, YBZ-1, SC-Leu-His + 0.5 mM 3-AT, 4 days
# Settings in all cases: tags: N-Gal4 AD-HA kept; label: inside an RPR1-promoter hybrid RNA with tandem MS2 sites; ssRNA
# PUM1 PUF domain R4-SNC = PUM1 PUF domain R4-SNC (Homo sapiens, UniProt Q14671 828-1176, N971S;H972N;Q975C)
# Summary of the method: (§1)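 Matching RNA elements and Pumilio-1 PUF domain libraries, randomized at the three base-contacting residues of every repeat, were co-expressed from a centromeric plasmid in strain YBZ-1 (LexA–MS2 coat fusion, HIS3 reporter). The repeat regions were PCR-amplified and Illumina-sequenced from cells grown four days on SC-Leu (input) or SC-Leu-His + 0.5 mM 3-AT (selection). The interaction score is the log change in variant frequency from input to selection. It is computed in log2, with a pseudocount of 1 for absent variants.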
# PUM1 PUF domain R5-AVR = PUM1 PUF domain R5-AVR (Homo sapiens, UniProt Q14671 828-1176, C1007A;R1008V;Q1011R)
# Summary of the method: as §1
# PUM1 PUF domain R3-EFE = PUM1 PUF domain R3-EFE (Homo sapiens, UniProt Q14671 828-1176, C935E;R936F;Q939E)
# Summary of the method: as §1
# PUM1 PUF domain R5-KHC = PUM1 PUF domain R5-KHC (Homo sapiens, UniProt Q14671 828-1176, C1007K;R1008H;Q1011C)
# Summary of the method: as §1
# PUM1 PUF domain R3-RTL = PUM1 PUF domain R3-RTL (Homo sapiens, UniProt Q14671 828-1176, C935R;R936T;Q939L)
# Summary of the method: as §1
# PUM1 PUF domain R5-SRQ = PUM1 PUF domain R5-SRQ (Homo sapiens, UniProt Q14671 828-1176, C1007S)
# Summary of the method: as §1
# PUM1 PUF domain R8-VWK = PUM1 PUF domain R8-VWK (Homo sapiens, UniProt Q14671 828-1176, N1122V;Y1123W;Q1126K)
# Summary of the method: as §1
# PUM1 PUF domain R6-SYS = target: T1, PUM1 PUF domain R6-SYS (Homo sapiens, UniProt Q14671 828-1176, N1043S;Q1047S)
# T1 sequence: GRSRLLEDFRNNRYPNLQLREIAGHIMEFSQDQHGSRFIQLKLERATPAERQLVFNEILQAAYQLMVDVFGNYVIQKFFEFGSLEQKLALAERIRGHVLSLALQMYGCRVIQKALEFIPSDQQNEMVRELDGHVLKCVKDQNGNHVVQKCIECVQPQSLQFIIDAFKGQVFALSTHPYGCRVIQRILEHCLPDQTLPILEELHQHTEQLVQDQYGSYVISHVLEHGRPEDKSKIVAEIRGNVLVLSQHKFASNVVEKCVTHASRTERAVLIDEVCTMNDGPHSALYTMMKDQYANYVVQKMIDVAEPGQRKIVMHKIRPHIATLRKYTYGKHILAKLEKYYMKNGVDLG
# Summary of the method: as §1
# PUM1 PUF domain R6-AFG = target: T2, PUM1 PUF domain R6-AFG (Homo sapiens, UniProt Q14671 828-1176, N1043A;Y1044F;Q1047G)
# T2 sequence: T1 sequence with S216A, Y217F, S220G
# Summary of the method: as §1
# PUM1 PUF domain R2-KKG = PUM1 PUF domain R2-KKG (Homo sapiens, UniProt Q14671 828-1176, N899K;Y900K;Q903G)
# Summary of the method: as §1
sequence,measurement,setting,value
GGCUAGAACUAGUGGAUCCCCCGGCGCCCGGCGGCUCGAGCCCGGGUAAGUGUAUAUAGUCUGCAUGCCGCCGGGCGCCAUGCCUGCAGGUCGACUCUAGAAAACAUG,binding signal,PUM1 PUF domain R4-SNC,3.92 log2 enrichment (interaction score)
GGCUAGAACUAGUGGAUCCCCCGGCGCCCGGCGGCUCGAGCCCGGGUAAGUGUCAAUAGUCUGCAUGCCGCCGGGCGCCAUGCCUGCAGGUCGACUCUAGAAAACAUG,binding signal,PUM1 PUF domain R5-AVR,4.64 log2 enrichment (interaction score)
GGCUAGAACUAGUGGAUCCCCCGGCGCCCGGCGGCUCGAGCCCGGGUAAGUGUAAGUAGUCUGCAUGCCGCCGGGCGCCAUGCCUGCAGGUCGACUCUAGAAAACAUG,binding signal,PUM1 PUF domain R3-EFE,5.2 log2 enrichment (interaction score)
GGCUAGAACUAGUGGAUCCCCCGGCGCCCGGCGGCUCGAGCCCGGGUAAGUGUUAAUAGUCUGCAUGCCGCCGGGCGCCAUGCCUGCAGGUCGACUCUAGAAAACAUG,binding signal,PUM1 PUF domain R5-KHC,6.52 log2 enrichment (interaction score)
GGCUAGAACUAGUGGAUCCCCCGGCGCCCGGCGGCUCGAGCCCGGGUAAGUGUAAUUAGUCUGCAUGCCGCCGGGCGCCAUGCCUGCAGGUCGACUCUAGAAAACAUG,binding signal,PUM1 PUF domain R3-EFE,3.56 log2 enrichment (interaction score)
same,binding signal,PUM1 PUF domain R3-RTL,2.61 log2 enrichment (interaction score)
GGCUAGAACUAGUGGAUCCCCCGGCGCCCGGCGGCUCGAGCCCGGGUAAGUGUGAAUAGUCUGCAUGCCGCCGGGCGCCAUGCCUGCAGGUCGACUCUAGAAAACAUG,binding signal,PUM1 PUF domain R5-AVR,0.2 log2 enrichment (interaction score)
same,binding signal,PUM1 PUF domain R5-SRQ,3.6 log2 enrichment (interaction score)
GGCUAGAACUAGUGGAUCCCCCGGCGCCCGGCGGCUCGAGCCCGGGUAAGUGUAAAUAGUCUGCAUGCCGCCGGGCGCCAUGCCUGCAGGUCGACUCUAGAAAACAUG,binding signal,PUM1 PUF domain R5-AVR,1.73 log2 enrichment (interaction score)
same,binding signal,PUM1 PUF domain R5-KHC,3.4 log2 enrichment (interaction score)
same,binding signal,PUM1 PUF domain R4-SNC,2.78 log2 enrichment (interaction score)
same,binding signal,PUM1 PUF domain R8-VWK,4.11 log2 enrichment (interaction score)
same,binding signal,PUM1 PUF domain R6-SYS,3 log2 enrichment (interaction score)
same,binding signal,PUM1 PUF domain R6-AFG,3.11 log2 enrichment (interaction score)
GGCUAGAACUAGUGGAUCCCCCGGCGCCCGGCGGCUCGAGCCCGGGUAAGUGUAAAGAGUCUGCAUGCCGCCGGGCGCCAUGCCUGCAGGUCGACUCUAGAAAACAUG,binding signal,PUM1 PUF domain R2-KKG,7.11 log2 enrichment (interaction score)
GGCUAGAACUAGUGGAUCCCCCGGCGCCCGGCGGCUCGAGCCCGGGUAAGUGUACAUAGUCUGCAUGCCGCCGGGCGCCAUGCCUGCAGGUCGACUCUAGAAAACAUG,binding signal,PUM1 PUF domain R4-SNC,2.48 log2 enrichment (interaction score)

# — publication PMC8384837, “Expanding the binding specificity for RNA recognition by a PUF domain”
